# Molecular target: Serine/threonine-protein kinase MRCK alpha (Homo sapiens) (UniProt Q5VT25)
# Details: at 1 µM
# Serine/threonine-protein kinase MRCK alpha (Homo sapiens), sequence (Q5VT25 whole entry): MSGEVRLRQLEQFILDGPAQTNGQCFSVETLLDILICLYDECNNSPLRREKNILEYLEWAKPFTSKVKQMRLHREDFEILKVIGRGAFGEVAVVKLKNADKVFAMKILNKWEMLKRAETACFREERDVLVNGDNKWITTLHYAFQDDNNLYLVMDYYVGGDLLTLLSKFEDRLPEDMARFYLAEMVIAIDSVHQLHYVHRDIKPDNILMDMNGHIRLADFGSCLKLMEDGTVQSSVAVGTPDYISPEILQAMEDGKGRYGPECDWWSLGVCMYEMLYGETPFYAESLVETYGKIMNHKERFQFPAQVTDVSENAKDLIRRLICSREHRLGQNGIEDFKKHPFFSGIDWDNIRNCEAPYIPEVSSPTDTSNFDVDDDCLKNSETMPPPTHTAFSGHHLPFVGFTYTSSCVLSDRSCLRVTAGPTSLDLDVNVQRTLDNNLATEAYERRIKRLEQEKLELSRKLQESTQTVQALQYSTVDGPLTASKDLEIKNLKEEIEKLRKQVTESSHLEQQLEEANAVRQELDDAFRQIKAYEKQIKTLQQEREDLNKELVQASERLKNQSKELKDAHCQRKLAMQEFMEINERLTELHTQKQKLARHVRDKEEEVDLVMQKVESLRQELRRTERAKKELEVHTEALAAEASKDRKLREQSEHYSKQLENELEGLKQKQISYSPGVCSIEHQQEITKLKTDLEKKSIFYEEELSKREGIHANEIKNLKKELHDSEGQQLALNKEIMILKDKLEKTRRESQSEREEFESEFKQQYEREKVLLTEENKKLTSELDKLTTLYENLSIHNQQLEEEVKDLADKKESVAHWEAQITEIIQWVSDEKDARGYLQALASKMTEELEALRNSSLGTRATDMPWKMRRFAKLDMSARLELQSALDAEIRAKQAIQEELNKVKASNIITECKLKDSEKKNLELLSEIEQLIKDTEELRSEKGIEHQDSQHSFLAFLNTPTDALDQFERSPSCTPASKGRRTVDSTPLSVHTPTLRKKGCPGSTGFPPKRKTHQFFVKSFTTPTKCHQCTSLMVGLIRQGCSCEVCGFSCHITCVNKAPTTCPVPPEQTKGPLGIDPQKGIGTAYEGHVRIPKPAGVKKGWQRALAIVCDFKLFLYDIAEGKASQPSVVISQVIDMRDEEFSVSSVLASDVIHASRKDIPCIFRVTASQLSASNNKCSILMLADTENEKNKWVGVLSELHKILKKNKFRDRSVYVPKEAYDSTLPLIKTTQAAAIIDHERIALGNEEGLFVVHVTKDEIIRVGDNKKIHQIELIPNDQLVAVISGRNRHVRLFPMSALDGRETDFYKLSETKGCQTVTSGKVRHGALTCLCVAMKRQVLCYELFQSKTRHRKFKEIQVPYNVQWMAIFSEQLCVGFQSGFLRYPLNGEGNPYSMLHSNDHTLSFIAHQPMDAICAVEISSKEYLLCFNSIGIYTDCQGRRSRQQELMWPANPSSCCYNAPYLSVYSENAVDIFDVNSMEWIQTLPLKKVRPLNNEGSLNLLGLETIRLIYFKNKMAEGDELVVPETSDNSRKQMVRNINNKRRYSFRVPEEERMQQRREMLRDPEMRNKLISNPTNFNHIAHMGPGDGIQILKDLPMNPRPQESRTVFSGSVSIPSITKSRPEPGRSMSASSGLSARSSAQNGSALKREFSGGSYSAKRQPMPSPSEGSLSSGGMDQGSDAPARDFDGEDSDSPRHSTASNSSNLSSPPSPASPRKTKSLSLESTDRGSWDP
row,Compound,residual activity [%]
1,N#C/C(=C(\N)Sc1ccc(N)cc1)c1ccccc1C(F)(F)F,107
2,CO[C@H]1C[C@@H]2CC[C@@H](C)[C@@](O)(O2)C(=O)C(=O)N2CCCC[C@H]2C(=O)O[C@H]([C@H](C)C[C@@H]2CC[C@@H](O)[C@H](OC)C2)CC(=O)[C@H](C)/C=C(\C)[C@@H](O)[C@@H](OC)C(=O)[C@H](C)C[C@H](C)/C=C/C=C/C=C/1C,118
3,Cc1nc(-c2ccccc2)c(-c2ccncc2)o1,114
4,CC(=O)c1ccc(N2CCOCC2)cc1O,105
5,Cc1nc2cc3nc(-c4cccs4)cnc3cc2n1C,116
6,Nc1n[nH]c2nnc(-c3c(-c4ccccc4)nn4ccccc34)cc12,111
7,CCN(CC)CCCCN1c2ccccc2Oc2ccc(Cl)cc21,133
8,Cn1cnc2cc3c(Nc4cccc(Br)c4)ncnc3cc21,105
9,CO[C@H]1[C@@H](OC)C[C@H](C)[C@@H](OC)C2=CC(=O)C=C(NC(=O)/C(C)=C/C=C/[C@H](OC)[C@@H](OC(N)=O)/C(C)=C/[C@@H]1C)C2=O,114
10,CN(C)c1ccc(/C=C2\C(=O)Nc3ccccc32)cc1,113
11,COc1ccc(S(=O)(=O)N(CCO)c2ccccc2CN(C)C/C=C/c2ccc(Cl)cc2)cc1,119
12,O=Nc1c(-c2c(O)[nH]c3ccccc23)[nH]c2ccccc12,142
13,O=C1NC(=O)/C(=C/c2ccc3c(c2)OC(F)(F)O3)S1,112
14,Oc1ccc(-c2nc(-c3ccc(F)cc3)c(-c3ccncc3)[nH]2)cc1,116
15,N#Cc1cnc2cnc(NCc3cccnc3)cc2c1Nc1ccc(F)c(Cl)c1,14
16,CNc1cc2c(Nc3cccc(Br)c3)ncnc2cn1,98

row,Compound,residual activity [%]
1,O=C1NC(=O)c2cc(Nc3ccc(F)cc3)c(Nc3ccc(F)cc3)cc21,100
2,COc1cccc(-c2cc(=O)c3ccccc3o2)c1N,118
3,c1ccc(-c2n[nH]c3c2oc2ccccc23)cc1,92
4,Ic1cccc(CSc2nnc(-c3ccncc3)o2)c1,123
5,CO[C@@H]1[C@H](N(C)C(=O)c2ccccc2)C[C@H]2O[C@]1(C)n1c3ccccc3c3c4c(c5c6ccccc6n2c5c31)C(=O)NC4,93
6,NC(=O)c1ccc2[nH]c(-c3ccc(Oc4ccc(Cl)cc4)cc3)nc2c1,113
7,O=C1Nc2cc(Br)ccc2/C1=C1/Nc2ccccc2/C1=N\O,141
8,COc1cc2ncnc(Nc3ccc(Oc4ccccc4)cc3)c2cc1OC,103
9,CCOc1cc2ncnc(Nc3cccc(Br)c3)c2cc1OCC,88
10,O=c1cc(-c2cccc3c2Sc2ccccc2S3)oc(N2CCOCC2)c1,110
11,Nc1cccc(-c2cc3c(Oc4cccc(O)c4)ncnc3[nH]2)c1,123
12,Nc1nc(Nc2ccc(S(N)(=O)=O)cc2)nn1C(=S)Nc1c(F)cccc1F,28
13,CC(C)n1cnc2c(NCc3ccccc3)nc(NCCCO)nc21,86
14,O=C1NC(=O)/C(=C\c2ccc3nccnc3c2)S1,106
15,O=C(O)c1ccc2c3c1cccc3c(=O)n1c3ccccc3nc21,107
16,COc1cc2ncnc(Nc3ccc(O)c(Br)c3)c2cc1OC,82

# Molecular target: Serine/threonine-protein kinase MRCK alpha (Homo sapiens) (UniProt Q5VT25)
# Details: at 10 µM
row,Compound,residual activity [%]
1,N#C/C(=C(\N)Sc1ccc(N)cc1)c1ccccc1C(F)(F)F,94
2,CO[C@H]1C[C@@H]2CC[C@@H](C)[C@@](O)(O2)C(=O)C(=O)N2CCCC[C@H]2C(=O)O[C@H]([C@H](C)C[C@@H]2CC[C@@H](O)[C@H](OC)C2)CC(=O)[C@H](C)/C=C(\C)[C@@H](O)[C@@H](OC)C(=O)[C@H](C)C[C@H](C)/C=C/C=C/C=C/1C,146
3,Cc1nc(-c2ccccc2)c(-c2ccncc2)o1,129
4,CC(=O)c1ccc(N2CCOCC2)cc1O,92
5,Cc1nc2cc3nc(-c4cccs4)cnc3cc2n1C,102
6,Nc1n[nH]c2nnc(-c3c(-c4ccccc4)nn4ccccc34)cc12,98
7,CCN(CC)CCCCN1c2ccccc2Oc2ccc(Cl)cc21,119
8,Cn1cnc2cc3c(Nc4cccc(Br)c4)ncnc3cc21,87
9,CO[C@H]1[C@@H](OC)C[C@H](C)[C@@H](OC)C2=CC(=O)C=C(NC(=O)/C(C)=C/C=C/[C@H](OC)[C@@H](OC(N)=O)/C(C)=C/[C@@H]1C)C2=O,92
10,CN(C)c1ccc(/C=C2\C(=O)Nc3ccccc32)cc1,105
11,COc1ccc(S(=O)(=O)N(CCO)c2ccccc2CN(C)C/C=C/c2ccc(Cl)cc2)cc1,113
12,O=Nc1c(-c2c(O)[nH]c3ccccc23)[nH]c2ccccc12,135
13,O=C1NC(=O)/C(=C/c2ccc3c(c2)OC(F)(F)O3)S1,104
14,Oc1ccc(-c2nc(-c3ccc(F)cc3)c(-c3ccncc3)[nH]2)cc1,103
15,N#Cc1cnc2cnc(NCc3cccnc3)cc2c1Nc1ccc(F)c(Cl)c1,9
16,CNc1cc2c(Nc3cccc(Br)c3)ncnc2cn1,101

row,Compound,residual activity [%]
1,O=C1NC(=O)c2cc(Nc3ccc(F)cc3)c(Nc3ccc(F)cc3)cc21,111
2,COc1cccc(-c2cc(=O)c3ccccc3o2)c1N,96
3,c1ccc(-c2n[nH]c3c2oc2ccccc23)cc1,116
4,Ic1cccc(CSc2nnc(-c3ccncc3)o2)c1,87
5,CO[C@@H]1[C@H](N(C)C(=O)c2ccccc2)C[C@H]2O[C@]1(C)n1c3ccccc3c3c4c(c5c6ccccc6n2c5c31)C(=O)NC4,102
6,NC(=O)c1ccc2[nH]c(-c3ccc(Oc4ccc(Cl)cc4)cc3)nc2c1,127
7,O=C1Nc2cc(Br)ccc2/C1=C1/Nc2ccccc2/C1=N\O,103
8,COc1cc2ncnc(Nc3ccc(Oc4ccccc4)cc3)c2cc1OC,134
9,CCOc1cc2ncnc(Nc3cccc(Br)c3)c2cc1OCC,99
10,O=c1cc(-c2cccc3c2Sc2ccccc2S3)oc(N2CCOCC2)c1,112
11,Nc1nc(Nc2ccc(S(N)(=O)=O)cc2)nn1C(=S)Nc1c(F)cccc1F,24
12,CC(C)n1cnc2c(NCc3ccccc3)nc(NCCCO)nc21,83
13,O=C1NC(=O)/C(=C\c2ccc3nccnc3c2)S1,93
14,O=C(O)c1ccc2c3c1cccc3c(=O)n1c3ccccc3nc21,115
15,COc1cc2ncnc(Nc3ccc(O)c(Br)c3)c2cc1OC,84

# Source: ChEMBL document CHEMBL2218924, “A broad activity screen in support of a chemogenomic map for kinase signalling research and drug discovery” (Biochem J, 2013)
